# Results published in PubChem BioAssay AID1030 (National Center for Advancing Translational Sciences (NCATS), 2008).
# Hit rate of the full screen: of about 220,000 compounds, about 16,000 (7.3%) were called active. Inconclusive results (about 25%) are left out. The call rests on the fitted dose curve; in most records, active means well fitted inhibition curve with a large enough effect (not every such curve was filed as active); inconclusive means small, poorly fitted or top-dose-only effect, or another doubt; inactive means no such curve, though single readings can be large or run the other way. What follows is part of a selection rich in actives, with near analogues and random picks from the rest. Where a call stands in place of a potency, no number is given.
# Target: Aldehyde dehydrogenase 1A1 (Homo sapiens) (UniProt P00352)
# Sequence (P00352 whole entry, looked up): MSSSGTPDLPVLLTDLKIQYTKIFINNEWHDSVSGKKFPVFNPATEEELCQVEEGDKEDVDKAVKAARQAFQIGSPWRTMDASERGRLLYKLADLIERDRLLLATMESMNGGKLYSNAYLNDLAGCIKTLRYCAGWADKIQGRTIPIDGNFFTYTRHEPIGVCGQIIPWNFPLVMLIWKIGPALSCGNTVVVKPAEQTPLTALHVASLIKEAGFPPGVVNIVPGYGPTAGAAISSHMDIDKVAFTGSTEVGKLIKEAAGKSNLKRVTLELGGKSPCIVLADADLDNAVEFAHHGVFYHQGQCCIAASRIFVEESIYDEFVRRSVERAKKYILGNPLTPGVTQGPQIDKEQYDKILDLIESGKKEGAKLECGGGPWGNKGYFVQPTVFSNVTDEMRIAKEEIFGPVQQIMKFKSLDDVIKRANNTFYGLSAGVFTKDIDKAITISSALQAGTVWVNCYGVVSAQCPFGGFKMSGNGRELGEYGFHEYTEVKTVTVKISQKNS
# Experiment: qHTS Assay for Inhibitors of Aldehyde Dehydrogenase 1 (ALDH1A1)
# Details: Purified ALDH1A1, NADH fluorescence, propionaldehyde substrate; series mostly up to 75.3 µM
# Potency means the concentration at half of the fitted maximal effect.
row,Structure (SMILES),Potency
1,CCOc1ccc2nc(C(=O)N3CCCC(C)C3)sc2c1 (stereo not drawn),14.1 µM (active)
2,COC(C)C(C(=O)OCC1=CCN2CC[C@H](O)[C@@H]12)C(C)C (stereo partly drawn),inactive
3,Cc1cc(C)c(NC(=O)C[N+](C)(C)CC(O)COc2cccc3ccccc23)c(C)c1 (stereo not drawn),inactive
4,O=C(COC(=O)c1cnccn1)Nc1cccc2ccccc12,inactive
5,O=C(CCl)N(Cc1cccc([N+](=O)[O-])c1)c1cccc(Cl)c1,0.158 µM (active)
6,Cc1ccc(-c2cccc([C@H]3[C@@H]4C=CC[C@@H](C)[C@@H]4C(=O)N3Cc3ccccc3)c2)cc1,inactive
7,CCn1cc(-c2cc(C(=O)O)on2)c(C)n1,inactive
8,COC(=O)c1cc(NC(=O)CN2CCN(C(C)=O)CC2)cc(C(=O)OC)c1,inactive
9,O=C(NC(=S)Nc1ccc(S(=O)(=O)Nc2ncccn2)cc1)c1cccc(Br)c1,10 µM (active)
10,CCn1c(CNS(=O)(=O)c2ccc(Cl)cc2)n[nH]c1=S,inactive
11,Cc1cc(CNC(=O)c2cccc([N+](=O)[O-])c2)c2ccccc2n1,inactive
12,Cc1ccnc(NC(=O)c2ccc(Cl)c([N+](=O)[O-])c2)c1,inactive
13,CCc1ccc(Oc2coc3cc(OC(=O)c4cc5ccccc5oc4=O)ccc3c2=O)cc1,inactive
14,O=C(NCc1ccccn1)c1cc(Br)ccc1Cl,inactive
15,O=C(O)C[C@@H]1NC(=O)[C@H](Cc2ccccc2)NC1=O,inactive
16,CCN(CCn1cccn1)C(=O)CC1C(=O)NCCN1Cc1cccc(OC)c1OC (stereo not drawn),inactive
17,COC(=O)C(=Nc1ccccc1)/C(C(=O)C(=O)N(C)c1ccccc1)=C(\O)c1ccc(Cl)cc1,25.1 µM (active)
18,CCOC(=O)c1cc2ccccc2nc1C,inactive
19,N#CC1=C(SCc2ccc(C#N)cc2)N=C(N)C(c2nc(-c3ccccc3)cs2)C12CCCCC2 (stereo not drawn),inactive
20,Cc1ccc(S(=O)(=O)N(C)c2ccc(OCC(=O)NC3=NCCS3)cc2)cc1,inactive
21,Cc1ccc(N=C2NC(=O)/C(=C/C=C/c3ccco3)S2)cc1C,7.94 µM (active)
22,Cc1ccc(S(=O)(=O)N(C)CC(=O)N2CCc3ccccc32)cc1,inactive
23,CC(C)CC(=O)NC(=S)Nc1cc(C(=O)O)ccc1Cl,inactive
24,CCc1ccccc1NC(=O)Cc1cn(C)c2ccccc12,inactive
25,COc1ccc(C(CCNCc2ccccc2F)c2ccc(F)cc2)cc1 (stereo not drawn),inactive

row,Structure (SMILES),Potency
1,Oc1ccc(CNc2ccccc2O)cc1,3.98 µM (active)
2,CN(C)NC(=O)C(NC(=O)c1ccc(N)cc1)C12CC3CC(CC(C3)C1)C2 (stereo not drawn),inactive
3,NC1CCN(O)C1=O (stereo not drawn),inactive
4,O=C(c1csnn1)N1CCC[C@@]2(CCN(Cc3nccs3)C2)C1,inactive
5,Cc1ccc(NC(=S)N2CCCC(c3ccccc3)=N2)cc1,inactive
6,Oc1ccccc1/C=N/n1c(-c2cccs2)n[nH]c1=S,15.8 µM (active)
7,O=C(Nc1n[nH]c(C(F)(F)F)n1)c1cccs1,inactive
8,CC(=O)OC1C([N+]2(C)CCCCC2)C[C@H]2C3CC[C@H]4C[C@H](OC(C)=O)C([N+]5(C)CCCCC5)CC4(C)C3CCC12C (stereo partly drawn),inactive
9,O=C(CSc1nnc(-c2ccc([N+](=O)[O-])cc2)o1)Nc1ccccn1,inactive
10,COC(=O)c1ccc(NC(=O)c2cc(Cl)ccc2OC)cc1,inactive
11,CCc1nnc(NS(=O)(=O)c2ccc(NS(=O)(=O)c3ccccc3)cc2)s1,inactive
12,CCOc1cc(N2CCOCC2)c(OCC)cc1NC(=O)C1=NN(c2cccc(C)c2)C(=O)CC1,inactive
13,O=C(Nc1ccc(Br)cn1)c1ccc([N+](=O)[O-])o1,inactive
14,C/C=C1\C2C=C(C)CC1(N)c1ccc(=O)[nH]c1C2 (stereo not drawn),inactive
15,CCOc1cccc(-c2nn3c(-c4ccccn4)nnc3s2)c1,inactive
16,COc1ccc(C2=NN(c3nc4ccccc4s3)C(=O)C2)cc1,inactive
17,O=C(CSc1c2c(nc3ccc(Cl)cc13)CCCC2)NCc1ccco1,inactive
18,Cc1nc2cnc(Nc3ccccc3)nc2n(C[C@H]2CCCO2)c1=O,inactive
19,COCc1ccc(C(=O)N2CCc3c([nH]c4ccccc34)C2c2ccccn2)s1 (stereo not drawn),inactive
20,Cc1ccc(Oc2ccc3c(c2)C(=O)N(c2cccc4cccnc24)C3=O)cc1,11.2 µM (active)
21,O=C(NCc1ccco1)c1sc2cccc(F)c2c1Cl,28.2 µM (active)
22,CCOC(=O)N1CCN(CC(=O)c2c(C)[nH]c3ccccc23)CC1,11.2 µM (active)
23,COc1ccc(OC)c(C(=O)c2coc3ccc(O)c(CN4CCOCC4)c23)c1,inactive
24,O=c1[nH]c(=S)[nH]c2[nH]c(=S)[nH]c12,10 µM (active)
25,O=C(Nc1cccc(C(F)(F)F)c1)c1ccc(N2CCNCC2)c([N+](=O)[O-])c1,inactive

row,Structure (SMILES),Potency
1,COc1ccc(Br)cc1C(=O)NC(=S)Nc1cc(-c2nc3ccccc3[nH]2)ccc1C,12.6 µM (active)
2,COc1cccc(Oc2ccc(N)cc2)c1,inactive
3,Cc1ccccc1NC(=O)Cc1nnc(SCC(=O)N2CCN(c3ccccc3)CC2)n1C,inactive
4,CC(=O)c1ccccc1NC(=O)CC1(CC(=O)O)CCCCC1,inactive
5,COc1cccc(NC(=O)CC2C(=O)NCCN2C(=S)Nc2ccc(F)cc2)c1 (stereo not drawn),inactive
6,CC1=C2[C@@H](O)[C@H]([C@@H](C)C(=O)NCCC(C)C)CC[C@@]2(C)C=CC1=O,inactive
7,CCN(CC)CCNC(=O)c1sc2ncn(CC(=O)Nc3ccc(C)c(Cl)c3)c(=O)c2c1C,inactive
8,CCOC(=O)c1sc(NC(=O)CSc2nc3c(c(=O)n2-c2ccccc2)SCC3)c(C(=O)OCC)c1C,inactive
9,CCOC(=O)c1c(NC(=O)C2CC=CCC2C(=O)O)sc(C)c1CC (stereo not drawn),inactive
10,O=C(c1ccco1)N1CCC2(CC1)CCN(c1ncccn1)CC2,25.1 µM (active)
11,COc1cc(/C=N/Nc2ccc(C)cc2)cc(Br)c1O,25.1 µM (active)
12,CC1CCN(c2ccc(S(=O)(=O)Nc3cc(C(=O)O)cc(C(=O)O)c3)cc2[N+](=O)[O-])CC1,inactive
13,COC(=O)Cc1ccc(NC(=S)NCc2ccco2)cc1,inactive
14,COc1ccc(C)cc1NC(=O)CSc1ccc(Cl)cc1,inactive
15,Cc1cc(C(=O)NNS(=O)(=O)c2ccccc2C(F)(F)F)nn1C(C)(C)C,inactive
16,O=C(NNS(=O)(=O)c1ccc(F)cc1)c1cnccn1,inactive
17,COc1ccc(/C=N/NC(=O)c2ccccc2)cc1OS(=O)(=O)c1ccccc1,14.1 µM (active)
18,COCCn1c(=S)[nH]c2cc(C(=O)NCCc3ccc(OC)c(OC)c3)ccc2c1=O,inactive
19,Cc1nc([N+](=O)[O-])c(NCCCO)n1Cc1ccccc1,inactive
20,C=C(C(C)=O)C(O)c1ccc([N+](=O)[O-])cc1 (stereo not drawn),inactive
21,O=C(NCc1nnc(SCC(=O)N2CCC(Cc3ccccc3)CC2)o1)c1ccco1,14.1 µM (active)
22,Cc1c(CN2CCCC(C(=O)c3cccc(Cl)c3)C2)c(=O)n(-c2ccccc2)n1C (stereo not drawn),inactive
23,COc1cc2sc(C)nc2cc1C,inactive
